# High-throughput results deposited in PubChem by several laboratories.
# Only some compounds are listed: those with a hit (about 4% of all), similar ones and a draw of the others.
# Rv3671c inh: inhibits the M. tuberculosis serine protease Rv3671c; P9WHR9; 320,000 compounds, 0.048% hits; inhibition, % at 5.96 µM; in the data active = inhibition above about 38%;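 also: extracellular domain of Rv3671c used as enzyme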
# GDH-TPI counter: inhibits GDH-TPI coupling enzymes, artifact for Mtb FBA screen. inhibition, % at 4.8 µM. AID 588335. 360,000 compounds, 1.2% hits. GDH-TPI coupled enzyme counterscreen, NADH absorbance; in the data active = inhibition above about 30%
# RecA splice inh: blocks M. tuberculosis RecA intein splicing. cell-free RecA intein splicing, fluorescence. inhibition, % (concentration not given with the values). 290,000 compounds, 0.75% hits. AID 2221; in the data active = inhibition above about 30%
# Mtb bLac sens: beta-lactam sensitization of Mtb H37Rv; inhibition, % at 25 µM; 330,000 compounds, 0.27% hits; M. tuberculosis H37Rv growth with meropenem, percent inhibition; call rule not given here;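 also: growth measured after seven days incubation then overnight dye step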
# Mtb FBA inh: inhibitors of M. tuberculosis fructose-bisphosphate aldolase. P9WQA3. purified M. tuberculosis FBA, fluorescence read-out. inhibition, % at 1 µM. 360,000 compounds, 2.3% hits. AID 588726; in the data active = inhibition above about 27%
# Target sequence (P9WQA3 whole entry, looked up): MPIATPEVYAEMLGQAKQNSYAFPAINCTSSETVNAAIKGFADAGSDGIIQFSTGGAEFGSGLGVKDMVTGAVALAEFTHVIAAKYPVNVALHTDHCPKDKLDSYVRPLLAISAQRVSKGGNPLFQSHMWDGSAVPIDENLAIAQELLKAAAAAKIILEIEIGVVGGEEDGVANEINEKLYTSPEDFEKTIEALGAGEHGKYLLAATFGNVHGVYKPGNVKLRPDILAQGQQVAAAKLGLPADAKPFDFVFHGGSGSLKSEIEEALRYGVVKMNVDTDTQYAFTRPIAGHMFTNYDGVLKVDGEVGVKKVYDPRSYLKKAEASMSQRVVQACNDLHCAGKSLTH
# Mtb UGM inh: inhibitors of M. tuberculosis UDP-galactopyranose mutase | purified UGM, fluorescence polarization probe displacement | 320,000 compounds, 0.06% hits | AID 504406 | inhibition, % at 10 µM; in the data active = inhibition above about 10%, passing the limit was not always enough
# Hits are given with their value; – = inactive; · = no result given; + = active, no number.
SMILES,Rv3671c inh,GDH-TPI counter,RecA splice inh,Mtb bLac sens,Mtb FBA inh,Mtb UGM inh
O=C(Nc1ccc2oc(-c3ccccc3Cl)nc2c1)c1ncn[nH]1,–,–,–,–,–,–
CCOC(=O)N1CCN(C(=O)/C(=C\c2cccs2)NC(=O)c2cccs2)CC1,–,–,–,–,–,–
CCC1(C)Cc2ccccc2-c2nc(NCCCO)[nH]c(=O)c21 (centres undefined),–,–,–,–,140.3,–
CCN1CC=C2C(C#N)=C(N)C(C#N)(C#N)C(c3cc(Cl)ccc3Cl)C2C1 (centres undefined),–,–,–,–,33,–
N#C/C(=C/c1cccs1)c1ccccn1,–,33.2,–,–,–,–
Cc1ccc(NCC(=O)N/N=C/c2cccn2C)cc1,–,35,–,–,–,–
CN(C)/C=C1\N=C(c2cccs2)OC1=O,–,48.6,–,–,–,–
CCOC(=O)c1nc(Nc2ccccc2)c2ccccc2n1,–,–,–,–,–,–
O=C(Cc1ccc([N+](=O)[O-])cc1)c1c(O)cc(O)cc1O,–,35,–,–,–,–
O=C1c2ccccc2NC(c2ccccc2)N1/N=C/c1ccccc1 (centres undefined),–,–,–,–,–,–
CCCCN1C(N)=NC[C@@H]1c1ccccc1,–,–,–,–,–,–
O=c1c2ccccc2[nH]c(=S)n1CCCN1CCOCC1,–,–,–,–,–,–
Oc1ccc(C=NC2CCCCC2)cc1,–,37,–,–,–,–
C=CCOc1ccc(/C=C2\SC(N3CCCCC3)=NC2=O)cc1,–,38,–,–,–,–
Cn1nc([N+](=O)[O-])nc1Sc1nnc(-c2ccccc2)o1,–,–,31.7,–,–,–
O=C(Nc1nnc([C@@H]2O[C@H](CO)[C@@H](O)[C@H]2O)s1)Nc1cccc2c1CCCC2,·,–,·,·,–,·
COC(=O)c1c(C#N)c(N)nc2c1CCCC2,–,–,–,–,125,–
COc1cc2c(cc1OC)C(c1ccsc1)CC(=O)N2 (centres undefined),–,–,–,–,–,–
N=c1c(C(=O)NCCc2ccccc2)cc2c(=O)n3ccccc3nc2n1CCCN1CCOCC1,–,–,·,–,145,–
COC(=O)c1sc2nc(N)c(C#N)cc2c1N,–,–,–,–,–,–
CCOC(=O)c1nn(-c2ccccc2)c(C(=O)OCC)c1N,–,–,–,–,+,–
OC(c1cccc(CN2CCCCC2)c1)c1ncc(-c2ccccc2Cl)[nH]1 (centres undefined),·,–,·,·,–,·
CCN(CC)c1ccc(C(=O)OCC(=O)NC(C)(C)C)cc1,–,57,–,–,–,–
COc1ccccc1NC(=O)C(C)OC(=O)/C=C/c1ccc2ccccc2n1 (centres undefined),–,–,–,–,–,–
Cn1c(O)c(N=NC(=N)N)c2ccccc21,–,40.0,–,–,–,–
SMILES,Rv3671c inh,GDH-TPI counter,RecA splice inh,Mtb bLac sens,Mtb FBA inh,Mtb UGM inh
CNC(=O)c1c(NC(=O)CS(=O)(=O)c2ccc(F)cc2)sc(C)c1C,–,–,–,–,–,·
CC(C)Oc1cccc(C(=O)Nc2ncn[nH]2)c1,–,–,–,–,–,–
CN(C1=C(NC(=O)c2ccc(Cl)cc2)C(=O)c2ccccc2C1=O)c1ccccc1,–,–,43.0,–,–,–
COc1ccc(CCNC(=O)c2cc3c(=O)n4cccc(C)c4nc3s2)cc1OC,–,–,–,–,–,–
COCCNC(=O)/C(C#N)=C/c1ccc(O)c([N+](=O)[O-])c1,–,–,–,–,–,–
COCCNC(=O)/C(C#N)=C1\N=C(NC(=O)c2ccco2)c2ccccc21,·,45,·,·,–,·
Nc1nnnn1/N=C/c1ccc(Br)cc1,·,–,–,–,–,–
N[C@@H](Cc1ccc(N(CCCl)CCCl)cc1)C(=O)O,–,32.6,·,–,–,–
Cc1c(N=Cc2nc3ccccc3[nH]2)c(=O)n(-c2ccccc2)n1C,–,42,–,–,–,–
